Among the data in PubChem BioAssay (EPA / NIEHS) are outcome and AC50 values, retold here.

In assay [1] the target is Retinoic acid receptor RXR-alpha (Homo sapiens) (UniProt P19793). Briefly: ATG_RXRa_TRANS: Attagene TRANS-FACTORIAL HepG2 Assay for human Retinoid X Receptor alpha (RXRa) (AID 2283012; active = hit-call score of the fitted dose curve at least 0.9, where 1 is the maximum). The essentials: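 Read-out: fluorescent reporter-transcript fragments quantified by capillary electrophoresis after RT-PCR. Transiently transfected HepG2 cells carrying GAL4-UAS reporters and NR-GAL4 chimeras were exposed to chemical for 24 h; activity scored as increase over DMSO.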
Retinoic acid receptor RXR-alpha (Homo sapiens), sequence (P19793 whole entry, looked up, the tested form may be a part): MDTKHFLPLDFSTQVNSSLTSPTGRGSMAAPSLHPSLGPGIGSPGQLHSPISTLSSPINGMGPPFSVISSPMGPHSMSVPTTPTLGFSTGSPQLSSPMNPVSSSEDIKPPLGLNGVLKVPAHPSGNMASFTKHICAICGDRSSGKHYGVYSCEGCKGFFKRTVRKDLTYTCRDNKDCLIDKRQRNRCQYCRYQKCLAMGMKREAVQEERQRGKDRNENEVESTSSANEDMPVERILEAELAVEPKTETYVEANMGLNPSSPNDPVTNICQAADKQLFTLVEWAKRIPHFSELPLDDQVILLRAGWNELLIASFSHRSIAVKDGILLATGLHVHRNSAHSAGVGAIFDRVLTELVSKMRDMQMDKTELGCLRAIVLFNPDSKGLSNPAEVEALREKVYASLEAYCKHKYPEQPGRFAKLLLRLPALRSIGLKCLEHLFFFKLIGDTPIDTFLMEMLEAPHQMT

Assay [2] deals with human Retinoid X Receptor beta (RXRb), RXRB (gene 6257) (UniProt P28702). The experiment in a line: ATG_RXRb_TRANS: Attagene TRANS-FACTORIAL HepG2 Assay for human Retinoid X Receptor beta (RXRb) (AID 2283013; active = hit-call score of the fitted dose curve at least 0.9, where 1 is the maximum). The essentials:
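Read-out: reporter mRNA induction via RT-PCR plus capillary electrophoresis fluorescence, analysed as signal increase relative to DMSO. Cells were human HepG2, transiently transfected with GAL4-UAS reporter constructs and chimeric receptor-Gal4 fusions, dosed for 24 h.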

In assay [3] the target is human Thyroid Receptor alpha (THRa1), THRA (gene 7067) (UniProt P10827). The experiment in a line: ATG_THRa1_TRANS: Attagene TRANS-FACTORIAL HepG2 Assay for human Thyroid Receptor alpha (THRa1) (AID 2283014; active = hit-call score of the fitted dose curve at least 0.9, where 1 is the maximum). The essentials:
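HepG2 cells transiently transfected with chimeric NR-Gal4 and GAL4-UAS reporter units, dosed 24 h. Reporter mRNA quantified by RT-PCR, fluorescent labeling, HpaI digestion and capillary electrophoresis; gain-of-signal fit versus DMSO.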

For assay [4], the target named is human Vitamin D Receptor (VDR), VDR (gene 7421) (UniProt P11473). Briefly: ATG_VDR_TRANS: Attagene TRANS-FACTORIAL HepG2 Assay for human Vitamin D Receptor (VDR) (AID 2283022; active = hit-call score of the fitted dose curve at least 0.9, where 1 is the maximum). The essentials:
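HepG2 cells were transiently transfected with GAL4-UAS reporter units and a chimeric VDR-Gal4 construct, then dosed for 24 hours. Reporter mRNA was quantified by RT-PCR, fluorescent labeling, HpaI digestion and capillary electrophoresis; gain of signal analysed vs DMSO.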

Read-out in assay [5]: E-selectin (Homo sapiens) (UniProt P16581)
The experiment in a line: BSK_3C_Eselectin: BioMAP Diversity Plus: 3C Assay for Eselectin Biomarker Activity (AID 2283015). The note with it: primary human endothelial cells (HUVEC); actives raise or lower the signal. In short, it runs like this: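 Primary human umbilical vein endothelial cells (3C system), read 24 h after compound addition; E-selectin measured by ELISA. Bidirectional curve fitting against DMSO baseline; cytotoxicity by parallel SRB total-protein staining.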

Read-out in assay [6]: Interleukin-1 alpha (IL1a), IL1A (gene 3552)
Briefly: BSK_BE3C_IL1a: BioMAP Diversity Plus: BE3C Assay for Interleukin-1 alpha (IL1a) Biomarker Activity (AID 2283016). The following applies: primary human bronchial epithelial cells; actives raise or lower the signal. The essentials:
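ELISA read-out of IL-1a from human lung bronchial epithelial primary cells, 24 h post-dose. Gain or loss of signal fitted relative to DMSO negative control.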

Read-out in assay [7]: Monocyte Chemoattractant Protein-1 (MCP1), CCL2 (gene 6347)
Briefly: BSK_3C_MCP1: BioMAP Diversity Plus: 3C Assay for Monocyte Chemoattractant Protein-1 (MCP1) Biomarker Activity (AID 2283017). The note with it: primary human endothelial cells (HUVEC); actives raise or lower the signal. In short, it runs like this:
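Human umbilical vein endothelial cells (3C system) exposed to chemicals for 24 h; MCP-1 quantified by ELISA against the DMSO baseline with bidirectional fitting, and parallel SRB staining used to assess cytotoxicity.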

Read-out in assay [8]: Monocyte Chemoattractant Protein-1 (MCP1), CCL2 (gene 6347)
The experiment in a line: BSK_4H_MCP1: BioMAP Diversity Plus: 4H Assay for Monocyte Chemoattractant Protein-1 (MCP1) Biomarker Activity (AID 2283018). The note with it: primary human endothelial cells (HUVEC); actives raise or lower the signal. The essentials: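 HUVEC primary cells, 24 h post-dose, MCP-1 by ELISA. Gain or loss of signal fitted bidirectionally vs DMSO baseline. Cytotoxicity: SRB stain (0.1% after 10% TCA fixation), read 560 nm, parallel cultures.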

Read-out in assay [9]: Interleukin-8 (IL8), CXCL8 (gene 3576)
The experiment in a line: BSK_3C_IL8: BioMAP Diversity Plus: 3C Assay for Interleukin-8 (IL8) Biomarker Activity (AID 2283020). The note with it: primary human endothelial cells (HUVEC); actives raise or lower the signal. The essentials:
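HUVEC, 3C stimulation; 24 h compound exposure; IL-8 read by ELISA; gain or loss of signal fitted relative to DMSO control.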

Read-out in assay [10]: Monokine induced gamma interferon (MIG), CXCL9 (gene 4283)
The experiment in a line: BSK_3C_MIG: BioMAP Diversity Plus: 3C Assay for Monokine induced gamma interferon (MIG) Biomarker Activity (AID 2283021).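 For AC50: MIG protein level measured by immunoassay in the treated endothelial cultures.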 The following applies: primary human endothelial cells (HUVEC); actives raise or lower the signal. In short, it runs like this:
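HUVEC, 3C system; 24 h chemical exposure; MIG by ELISA; bidirectional fit vs DMSO baseline.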

Assay [11] is described as follows: BSK_3C_SRB: Viability Assessment in the BioMAP Diversity Plus: 3C Assay (AID 2283023).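 Note: fitted both ways against DMSO so a hit may be signal rise or drop.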 The note with it: primary human endothelial cells (HUVEC). In short, it runs like this:
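Human umbilical vein endothelial cells in the 3C system, treated 24 h. Total protein measured by 0.1% sulforhodamine B staining after 10% TCA fixation, read at 560 nm; bidirectional fit versus DMSO.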

Read-out in assay [12]: Matrix Metallopeptidase 1 (MMP1), MMP1 (gene 4312)
Briefly: BSK_BE3C_MMP1: BioMAP Diversity Plus: BE3C Assay for Matrix Metallopeptidase 1 (MMP1) Biomarker Activity (AID 2283024). The following applies: primary human bronchial epithelial cells; actives raise or lower the signal. In short, it runs like this:
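ELISA read-out of MMP1 in human lung bronchial epithelial primary cultures, 24 h post-dose; bidirectional curve fit vs DMSO baseline, gain or loss of signal scored.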

A short description of assay [13]: BSK_3C_Vis: BioMAP Diversity Plus: 3C Assay for Morphology Visualization (AID 2283025).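 For AC50: light microscopy image of cell morphology used as background control.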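 Note: fitted both ways so gain or loss versus DMSO counts.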 The note with it: primary human endothelial cells (HUVEC). The essentials:
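HUVEC, 3C system; light microscopy of morphology at 24 h post-dose. Bidirectional fit vs DMSO baseline. Secondary readout, background-control function.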

Read-out in assay [14]: Pselectin, SELP (gene 6403)
The experiment in a line: BSK_4H_Pselectin: BioMAP Diversity Plus: 4H Assay for Pselectin Biomarker Activity (AID 2283026). The following applies: primary human endothelial cells (HUVEC); actives raise or lower the signal. In short, it runs like this:
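HUVEC, 24 h chemical exposure; P-selectin read by ELISA. Bidirectional curve fit vs DMSO baseline; gain or loss of signal scored.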

Assay [15] is described as follows: BSK_4H_SRB: Viability Assessment in the BioMAP Diversity Plus: 4H Assay (AID 2283027).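 For AC50: curves fitted both ways versus DMSO so AC50 may be loss or gain.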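 Note: cells exposed to compound for 24 h before staining.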 The note with it: primary human endothelial cells (HUVEC). In short, it runs like this:
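Cytotoxicity readout: sulforhodamine B (0.1%) staining of total protein after 10% TCA fixation, measured at 560 nm in human umbilical vein endothelium at 24 h. DMSO set the baseline; fitting was bidirectional.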

The nature of assay [16]: BSK_BE3C_SRB: Viability Assessment in the BioMAP Diversity Plus: BE3C Assay (AID 2283028).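 For AC50: fitted both ways so AC50 may mark signal gain or loss versus DMSO.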 The note with it: primary human bronchial epithelial cells. The essentials: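 Human bronchial epithelial primary cells in confluent culture, 24 h after chemical dosing; total protein by 0.1% SRB staining after 10% TCA fixation, read at 560 nm. Bidirectional fitting versus DMSO baseline.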

Read-out in assay [17]: Thrombomodulin, THBD (gene 7056)
Briefly: BSK_3C_Thrombomodulin: BioMAP Diversity Plus: 3C Assay for Thrombomodulin Biomarker Activity (AID 2283029). The note with it: primary human endothelial cells (HUVEC); actives raise or lower the signal. The essentials:
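HUVEC, 3C conditions; compound 24 h; thrombomodulin by ELISA; bidirectional curve fit vs DMSO baseline; parallel SRB total-protein staining for cytotoxicity.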

Read-out in assay [18]: Urokinase-type plasminogen activator receptor (uPAR), PLAUR (gene 5329)
Briefly: BSK_4H_uPAR: BioMAP Diversity Plus: 4H Assay for Urokinase-type plasminogen activator receptor (uPAR) Biomarker Activity (AID 2283030). The note with it: primary human endothelial cells (HUVEC); actives raise or lower the signal. The essentials:
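Human umbilical vein endothelial cells in the 4H system, 24 h after chemical dosing. Cell-surface uPAR measured by ELISA, fitted in both directions versus DMSO; cytotoxicity checked by SRB total protein in parallel cultures.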

Read-out in assay [19]: Human Leukocyte Antigen - DR isotype (HLADR), HLA-DRA (gene 3122)
The experiment in a line: BSK_3C_HLADR: BioMAP Diversity Plus: 3C Assay for Human Leukocyte Antigen - DR isotype (HLADR) Biomarker Activity (AID 2283019). The following applies: primary human endothelial cells (HUVEC); actives raise or lower the signal. The essentials: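 HUVEC monoculture, HLA-DR measured by ELISA 24 h after chemical dosing. Fitted bidirectionally against DMSO baseline; parallel SRB staining assessed cytotoxicity, with 3C proliferation read by SRB at 48 h.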

Records with an inconclusive call do not appear. Calls of active or inactive are those of the source. Rule for the calls, unless noted: active = hit-call score of the fitted dose curve at least 0.9, where 1 is the maximum; inactive = score below 0.9.

human Vitamin D Receptor (VDR), VDR (gene 7421), sequence (P11473 whole entry, looked up, the tested form may be a part): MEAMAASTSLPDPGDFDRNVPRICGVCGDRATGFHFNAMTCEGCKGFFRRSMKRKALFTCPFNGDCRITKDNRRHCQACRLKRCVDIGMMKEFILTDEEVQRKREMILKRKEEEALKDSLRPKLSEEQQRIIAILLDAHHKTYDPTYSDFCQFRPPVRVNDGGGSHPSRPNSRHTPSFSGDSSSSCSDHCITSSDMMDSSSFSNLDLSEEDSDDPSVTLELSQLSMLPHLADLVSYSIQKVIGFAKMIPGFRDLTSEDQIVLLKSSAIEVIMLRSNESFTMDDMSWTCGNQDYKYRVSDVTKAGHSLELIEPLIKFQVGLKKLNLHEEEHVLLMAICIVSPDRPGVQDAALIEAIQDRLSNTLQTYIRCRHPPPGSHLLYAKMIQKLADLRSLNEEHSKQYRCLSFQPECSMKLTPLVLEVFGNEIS
human Thyroid Receptor alpha (THRa1), THRA (gene 7067), sequence (P10827 whole entry, looked up, the tested form may be a part): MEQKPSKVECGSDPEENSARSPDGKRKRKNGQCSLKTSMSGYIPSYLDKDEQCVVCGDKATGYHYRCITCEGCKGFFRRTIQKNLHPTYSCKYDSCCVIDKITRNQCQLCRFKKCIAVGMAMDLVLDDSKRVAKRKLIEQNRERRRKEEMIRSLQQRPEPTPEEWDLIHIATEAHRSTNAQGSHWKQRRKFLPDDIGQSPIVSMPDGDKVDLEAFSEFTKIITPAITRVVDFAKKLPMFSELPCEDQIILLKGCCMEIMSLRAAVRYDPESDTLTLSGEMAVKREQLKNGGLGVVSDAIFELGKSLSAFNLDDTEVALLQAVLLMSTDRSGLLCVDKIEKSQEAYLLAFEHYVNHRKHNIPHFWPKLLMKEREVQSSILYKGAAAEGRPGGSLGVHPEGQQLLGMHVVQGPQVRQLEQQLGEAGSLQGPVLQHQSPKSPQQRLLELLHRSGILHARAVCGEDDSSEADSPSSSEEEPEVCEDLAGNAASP
human Retinoid X Receptor beta (RXRb), RXRB (gene 6257), sequence (P28702 whole entry, looked up, the tested form may be a part): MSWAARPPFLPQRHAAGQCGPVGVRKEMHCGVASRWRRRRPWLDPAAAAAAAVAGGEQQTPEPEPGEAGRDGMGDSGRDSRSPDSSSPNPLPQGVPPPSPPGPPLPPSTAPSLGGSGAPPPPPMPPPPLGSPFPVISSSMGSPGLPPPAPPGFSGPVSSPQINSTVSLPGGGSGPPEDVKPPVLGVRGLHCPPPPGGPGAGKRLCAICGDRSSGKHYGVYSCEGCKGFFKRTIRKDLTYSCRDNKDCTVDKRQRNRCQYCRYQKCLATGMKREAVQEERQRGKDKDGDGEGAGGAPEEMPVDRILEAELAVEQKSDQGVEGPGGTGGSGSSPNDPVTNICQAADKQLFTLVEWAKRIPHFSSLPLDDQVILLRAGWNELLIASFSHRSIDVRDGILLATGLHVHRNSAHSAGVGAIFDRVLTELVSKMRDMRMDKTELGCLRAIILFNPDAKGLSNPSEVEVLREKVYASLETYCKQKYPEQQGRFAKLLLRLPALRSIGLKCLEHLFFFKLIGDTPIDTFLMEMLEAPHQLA
E-selectin (Homo sapiens), sequence (P16581 whole entry, looked up): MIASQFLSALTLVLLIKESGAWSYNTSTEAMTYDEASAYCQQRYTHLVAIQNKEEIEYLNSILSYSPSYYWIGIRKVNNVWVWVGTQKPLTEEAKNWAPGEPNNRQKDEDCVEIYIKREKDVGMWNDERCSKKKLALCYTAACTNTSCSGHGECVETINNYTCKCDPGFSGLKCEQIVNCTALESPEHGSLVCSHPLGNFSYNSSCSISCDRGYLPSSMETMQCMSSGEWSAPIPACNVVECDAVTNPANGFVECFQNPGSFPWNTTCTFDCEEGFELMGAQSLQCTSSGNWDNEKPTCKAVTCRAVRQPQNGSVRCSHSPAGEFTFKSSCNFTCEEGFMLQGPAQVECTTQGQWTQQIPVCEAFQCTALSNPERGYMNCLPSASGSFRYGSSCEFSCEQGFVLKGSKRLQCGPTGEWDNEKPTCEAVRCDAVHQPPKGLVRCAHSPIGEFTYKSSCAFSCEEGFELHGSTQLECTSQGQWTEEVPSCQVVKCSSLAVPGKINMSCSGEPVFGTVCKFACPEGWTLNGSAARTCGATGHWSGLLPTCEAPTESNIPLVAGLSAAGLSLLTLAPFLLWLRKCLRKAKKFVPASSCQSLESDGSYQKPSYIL

Consider `Cc1cccc(N=Nc2ccc(N(C)C)cc2)c1`, for which the call in [1] and in [2] was inactive.

Regarding `C=C(C)C(=O)OCC(CC)CCCC` (stereo not given), the result in [1], in assay [2] and in assay [3] was inactive.

Regarding `CC(F)(F)CC(F)(F)F`, the compound was called inactive in assay [1], in assay [2], in assay [3] and in [4].

Consider `FC(F)OCC(F)(F)C(F)(F)F`, for which the compound was called inactive in assay [1], in assay [2] and in assay [4].

Consider `CC(C)(C)c1cc([N+](=O)[O-])cc(C(C)(C)C)c1O`, for which the half-maximal activity concentration (AC50) (as a rule, the concentration at which the activity in the assay is half-maximal) in assay [1] is 26.7 µM (active); in [2], 2.54 µM (active); in assay [5], 0.549 µM (active); in assay [11], 0.815 µM (active); in [15], 0.0719 µM (active); in [17] it was 0.0473 µM (active). Also, the result in [6], in [7], in assay [8], in assay [9], in [10] and in [4] was inactive. The outcome in [12], in assay [13], in assay [14], in [16] and in assay [18] was inactive.

`C=CC(F)(C(F)(F)F)C(F)(F)C(F)(F)F` (stereo not given): the compound was called inactive in assay [1], in assay [2] and in assay [4].

`Cc1c([N+](=O)[O-])c(C)c([N+](=O)[O-])c(C(C)(C)C)c1[N+](=O)[O-]`: the AC50 was 9.15 µM (active) in assay [1]; 1.12 µM (active) in assay [2]; 20 µM (active) in assay [5]; 20 µM (active) in assay [8]; 20 µM (active) in assay [11]; 7.08 µM (active) in assay [12]. Besides, in [13], the AC50 is 37.4 µM (active). The outcome in [6], in assay [7], in assay [9], in assay [10], in assay [14] and in assay [15] was inactive. Moreover, the outcome in assay [16], in [17] and in assay [18] was inactive.

With `CCOP(=S)(OCC)O/N=C(\C#N)c1ccccc1`, the compound was classed as inactive in [1] and in assay [4]. Besides, the AC50 in [2] is 27.5 µM (active).

In the case of `CC(=O)C(F)(F)C(F)(F)F`, the result in [1] and in assay [2] was inactive.

Consider `c1csc(-c2ccc(-c3cccs3)s2)c1`, for which the call in assay [1], in [2] and in [3] was inactive.

Turning to `O=S(=O)(C(Cl)(Cl)Cl)C(Cl)(Cl)Cl`, the outcome in [1] and in assay [4] was inactive. Moreover, the AC50 in [2] is 20 µM (active); in [5], 1.86 µM (active); in [6], 3.32 µM (active); in [8], 1.16 µM (active); in assay [19], 0.852 µM (active); in [9] it was 5.32 µM (active). Also, the AC50 is 3.82 µM (active) in [10]; 1.12 µM (active) in assay [11]; 7.31 µM (active) in assay [12]; 4.25 µM (active) in assay [13]; 1.1 µM (active) in [14]; 0.932 µM (active) in assay [15]. Moreover, the AC50 is 4.45 µM (active) in assay [16], 10.1 µM (active) in [17] and 1.45 µM (active) in [18].

With `Cc1cc(C)cc(C)c1`, in [7], the result was inactive.

Regarding `Cc1ccccc1OP(=O)(Oc1ccccc1)Oc1ccccc1`, the AC50 in assay [7] is 31 µM (active).
